Measured values from the supplement of paper PMC11001985.

Columns and labels:
Assay in all cases: lysine labeling ratio R10:1 (500 µM / 50 µM probe), SILAC-ABPP in living cells; higher = lower intrinsic lysine reactivity toward the probe, active = 2 or less
Conditions in all cases: HeLa; probe concentrations 500 vs 50 µM
[1] = target: ACLY (lysine site: K1080) (UniProt P53396)
Procedure, shortened: (§1)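 An alkyne-tagged lysine probe with a disulfide linker labelled living HeLa cells in PBS at room temperature at either 50 µM or 500 µM, using SILAC light and heavy cells in forward and reverse label swaps. Lysates were mixed, clicked to biotin-azide, trypsin-digested, enriched on neutravidin, DTT-released, alkylated and measured by LC-MS/MS on a TIMS-TOF Pro. Each lysine's R is the filtered median high-probe/low-probe MS1 peptide ratio, combined as the median over forward and reverse replicates, with 20 as the upper limit.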

ACLY (lysine site: K272) = ACLY (lysine site: K272) (UniProt P53396)
Sequence of ACLY (lysine site: K272) (P53396 whole entry): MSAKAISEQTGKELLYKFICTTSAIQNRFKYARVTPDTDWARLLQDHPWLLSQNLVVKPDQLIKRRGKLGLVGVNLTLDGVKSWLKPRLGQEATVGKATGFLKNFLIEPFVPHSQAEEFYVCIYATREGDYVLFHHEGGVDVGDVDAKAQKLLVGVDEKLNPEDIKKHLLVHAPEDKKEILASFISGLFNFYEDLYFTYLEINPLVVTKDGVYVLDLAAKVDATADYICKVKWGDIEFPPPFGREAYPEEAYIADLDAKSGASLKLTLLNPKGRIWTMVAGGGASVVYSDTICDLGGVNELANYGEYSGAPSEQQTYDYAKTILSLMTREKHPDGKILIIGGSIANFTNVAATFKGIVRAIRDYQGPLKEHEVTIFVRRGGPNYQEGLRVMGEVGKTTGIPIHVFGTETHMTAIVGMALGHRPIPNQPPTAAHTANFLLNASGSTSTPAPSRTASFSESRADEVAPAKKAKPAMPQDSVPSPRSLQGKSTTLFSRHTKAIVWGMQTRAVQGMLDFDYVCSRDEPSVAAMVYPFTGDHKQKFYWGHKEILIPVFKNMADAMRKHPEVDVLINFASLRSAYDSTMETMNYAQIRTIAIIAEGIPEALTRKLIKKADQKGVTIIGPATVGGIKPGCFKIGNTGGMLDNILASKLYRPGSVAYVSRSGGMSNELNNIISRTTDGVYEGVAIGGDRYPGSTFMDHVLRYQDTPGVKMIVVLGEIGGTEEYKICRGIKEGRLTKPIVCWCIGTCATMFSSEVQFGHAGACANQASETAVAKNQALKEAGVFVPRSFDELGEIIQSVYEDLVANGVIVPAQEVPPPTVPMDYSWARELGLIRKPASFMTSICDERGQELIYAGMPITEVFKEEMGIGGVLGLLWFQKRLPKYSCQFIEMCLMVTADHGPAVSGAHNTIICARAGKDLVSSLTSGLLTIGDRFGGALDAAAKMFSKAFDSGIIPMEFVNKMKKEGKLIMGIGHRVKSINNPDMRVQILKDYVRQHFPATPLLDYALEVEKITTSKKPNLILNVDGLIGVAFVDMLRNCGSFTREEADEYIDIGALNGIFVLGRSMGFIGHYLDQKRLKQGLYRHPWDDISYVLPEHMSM
Procedure, shortened: as §1

ACLY (lysine site: K780) = ACLY (lysine site: K780) (UniProt P53396)
Sequence of ACLY (lysine site: K780) (P53396 whole entry): as above
Procedure, shortened: as §1

ACLY (lysine site: K836) = ACLY (lysine site: K836) (UniProt P53396)
Sequence of ACLY (lysine site: K836) (P53396 whole entry): as above
Procedure, shortened: as §1

ACLY (lysine site: K968) = ACLY (lysine site: K968) (UniProt P53396)
Sequence of ACLY (lysine site: K968) (P53396 whole entry): as above
Procedure, shortened: as §1

ACLY (lysine site: K978) = ACLY (lysine site: K978) (UniProt P53396)
Sequence of ACLY (lysine site: K978) (P53396 whole entry): as above
Procedure, shortened: as §1

[2] = target: ADAM10 (lysine site: K273) (UniProt O14672)
Procedure, shortened: as §1

[3] = target: ADAM10 (lysine site: K410) (UniProt O14672)
Procedure, shortened: as §1

[4] = target: ADAM10 (lysine site: K601) (UniProt O14672)
Procedure, shortened: as §1

[5] = target: BACE2 (lysine site: K299) (UniProt Q9Y5Z0)
Sequence of BACE2 (lysine site: K299) (Q9Y5Z0 whole entry): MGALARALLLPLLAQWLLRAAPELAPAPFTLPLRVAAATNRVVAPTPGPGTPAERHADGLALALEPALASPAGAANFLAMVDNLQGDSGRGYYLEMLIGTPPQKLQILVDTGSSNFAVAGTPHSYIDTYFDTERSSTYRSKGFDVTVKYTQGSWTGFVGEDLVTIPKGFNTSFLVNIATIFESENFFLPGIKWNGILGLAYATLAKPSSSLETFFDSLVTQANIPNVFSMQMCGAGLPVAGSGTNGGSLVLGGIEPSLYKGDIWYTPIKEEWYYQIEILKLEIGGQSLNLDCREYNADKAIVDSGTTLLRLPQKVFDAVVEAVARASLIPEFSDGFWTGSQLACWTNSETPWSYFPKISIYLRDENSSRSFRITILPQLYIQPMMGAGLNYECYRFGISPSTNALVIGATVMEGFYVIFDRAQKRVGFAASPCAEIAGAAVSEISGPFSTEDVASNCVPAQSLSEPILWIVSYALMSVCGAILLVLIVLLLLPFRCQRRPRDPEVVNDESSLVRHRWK
Procedure, shortened: as §1

BSG (lysine site: K264) = BSG (lysine site: K264) (UniProt P35613)
Procedure, shortened: as §1

CALR (lysine site: K159) = CALR (lysine site: K159) (UniProt P27797)
Procedure, shortened: as §1

CALR (lysine site: K360) = CALR (lysine site: K360) (UniProt P27797)
Procedure, shortened: as §1

CALR (lysine site: K64) = CALR (lysine site: K64) (UniProt P27797)
Procedure, shortened: as §1

CAV1 (lysine site: K47) = CAV1 (lysine site: K47) (UniProt Q03135)
Procedure, shortened: as §1

CDC37 (lysine site: K60) = CDC37 (lysine site: K60) (UniProt Q16543)
Procedure, shortened: as §1

[6] = target: CSDE1 (lysine site: K307) (UniProt O75534)
Procedure, shortened: as §1

CSTB (lysine site: K91) = CSTB (lysine site: K91) (UniProt P04080)
Procedure, shortened: as §1

[7] = target: DDX50 (lysine site: K271) (UniProt Q9BQ39)
Procedure, shortened: as §1

[8] = target: DDX50 (lysine site: K432) (UniProt Q9BQ39)
Procedure, shortened: as §1

GART (lysine site: K251) = GART (lysine site: K251) (UniProt P22102)
Sequence of GART (lysine site: K251) (P22102 whole entry): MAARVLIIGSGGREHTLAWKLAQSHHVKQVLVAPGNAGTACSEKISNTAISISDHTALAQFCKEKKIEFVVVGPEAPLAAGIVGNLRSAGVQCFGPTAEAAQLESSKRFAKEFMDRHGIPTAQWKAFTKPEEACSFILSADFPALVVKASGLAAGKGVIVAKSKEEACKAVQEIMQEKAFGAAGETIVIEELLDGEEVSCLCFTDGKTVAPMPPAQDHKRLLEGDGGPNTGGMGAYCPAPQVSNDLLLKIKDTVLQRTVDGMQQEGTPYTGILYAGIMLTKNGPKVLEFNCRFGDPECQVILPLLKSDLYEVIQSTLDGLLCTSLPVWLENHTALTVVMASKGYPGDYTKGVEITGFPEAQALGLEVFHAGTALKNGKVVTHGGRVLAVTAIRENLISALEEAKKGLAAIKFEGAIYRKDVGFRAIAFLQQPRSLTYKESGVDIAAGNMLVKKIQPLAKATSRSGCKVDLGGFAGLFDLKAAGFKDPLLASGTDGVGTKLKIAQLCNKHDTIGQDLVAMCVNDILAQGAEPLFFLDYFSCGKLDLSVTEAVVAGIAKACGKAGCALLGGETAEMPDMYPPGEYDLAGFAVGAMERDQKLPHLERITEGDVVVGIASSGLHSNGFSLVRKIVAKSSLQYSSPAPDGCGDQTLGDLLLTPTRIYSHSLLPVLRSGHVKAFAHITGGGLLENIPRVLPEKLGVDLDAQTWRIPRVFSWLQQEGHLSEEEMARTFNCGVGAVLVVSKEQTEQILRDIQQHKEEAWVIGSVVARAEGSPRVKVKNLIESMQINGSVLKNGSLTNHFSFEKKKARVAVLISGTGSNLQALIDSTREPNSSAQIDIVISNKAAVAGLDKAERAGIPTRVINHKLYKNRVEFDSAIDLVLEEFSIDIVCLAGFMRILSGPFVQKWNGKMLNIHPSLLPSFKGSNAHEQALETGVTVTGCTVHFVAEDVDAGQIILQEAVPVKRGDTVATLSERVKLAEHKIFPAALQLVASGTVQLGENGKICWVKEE
Procedure, shortened: as §1

[9] = target: HNRNPF (lysine site: K224) (UniProt P52597)
Sequence of HNRNPF (lysine site: K224) (P52597 whole entry): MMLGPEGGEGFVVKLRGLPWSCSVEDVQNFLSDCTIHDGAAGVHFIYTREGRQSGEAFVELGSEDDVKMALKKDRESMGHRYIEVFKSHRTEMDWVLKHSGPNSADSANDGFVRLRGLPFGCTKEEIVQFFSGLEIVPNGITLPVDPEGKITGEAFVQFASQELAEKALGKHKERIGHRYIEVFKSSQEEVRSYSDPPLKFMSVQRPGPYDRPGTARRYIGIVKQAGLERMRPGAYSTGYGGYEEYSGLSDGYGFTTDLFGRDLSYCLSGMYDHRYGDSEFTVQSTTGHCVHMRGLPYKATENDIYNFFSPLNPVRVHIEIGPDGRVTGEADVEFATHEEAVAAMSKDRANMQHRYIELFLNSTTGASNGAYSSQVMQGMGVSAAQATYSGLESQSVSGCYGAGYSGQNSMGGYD
Procedure, shortened: as §1

[10] = target: HNRNPF (lysine site: K87) (UniProt P52597)
Sequence of HNRNPF (lysine site: K87) (P52597 whole entry): as above
Procedure, shortened: as §1

[11] = target: HNRNPF (lysine site: K98) (UniProt P52597)
Sequence of HNRNPF (lysine site: K98) (P52597 whole entry): as above
Procedure, shortened: as §1

[12] = target: HYOU1 (lysine site: K797) (UniProt Q9Y4L1)
Procedure, shortened: as §1

[13] = target: ITIH2 (lysine site: K148) (UniProt P19823)
Procedure, shortened: as §1

[14] = target: ITIH2 (lysine site: K150) (UniProt P19823)
Procedure, shortened: as §1

[15] = target: ITIH2 (lysine site: K190) (UniProt P19823)
Procedure, shortened: as §1

[16] = target: LMAN2 (lysine site: K303) (UniProt Q12907)
Procedure, shortened: as §1

MDH2 (lysine site: K185) = MDH2 (lysine site: K185) (UniProt P40926)
Procedure, shortened: as §1

[17] = target: NCR3LG1 (lysine site: K101) (UniProt Q68D85)
Procedure, shortened: as §1

[18] = target: NECTIN2 (lysine site: K97) (UniProt Q92692)
Procedure, shortened: as §1

PHB (lysine site: K240) = PHB (lysine site: K240) (UniProt P35232)
Procedure, shortened: as §1

[19] = target: PODXL (lysine site: K385) (UniProt O00592)
Procedure, shortened: as §1

[20] = target: PODXL (lysine site: K394) (UniProt O00592)
Procedure, shortened: as §1

[21] = target: PODXL (lysine site: K418) (UniProt O00592)
Procedure, shortened: as §1

[22] = target: PODXL (lysine site: K422) (UniProt O00592)
Procedure, shortened: as §1

[23] = target: PODXL (lysine site: K444) (UniProt O00592)
Procedure, shortened: as §1

[24] = target: PSMD6 (lysine site: K130) (UniProt Q15008)
Procedure, shortened: as §1

[25] = target: PSMD6 (lysine site: K372) (UniProt Q15008)
Procedure, shortened: as §1

[26] = target: PTPRK (lysine site: K227) (UniProt Q15262)
Procedure, shortened: as §1

[27] = target: PTPRK (lysine site: K244) (UniProt Q15262)
Procedure, shortened: as §1

[28] = target: PTPRK (lysine site: K262) (UniProt Q15262)
Procedure, shortened: as §1

[29] = target: PTPRK (lysine site: K394) (UniProt Q15262)
Procedure, shortened: as §1

[30] = target: PTPRK (lysine site: K397) (UniProt Q15262)
Procedure, shortened: as §1

[31] = target: PTPRK (lysine site: K722) (UniProt Q15262)
Procedure, shortened: as §1

[32] = target: SACM1L (lysine site: K483) (UniProt Q9NTJ5)
Procedure, shortened: as §1

[33] = target: SLC25A3 (lysine site: K218) (UniProt Q00325)
Procedure, shortened: as §1

[34] = target: SLC25A3 (lysine site: K234) (UniProt Q00325)
Procedure, shortened: as §1

[35] = target: SLC25A3 (lysine site: K252) (UniProt Q00325)
Procedure, shortened: as §1

[36] = target: SLC25A3 (lysine site: K304) (UniProt Q00325)
Procedure, shortened: as §1

[37] = target: SLC25A3 (lysine site: K313) (UniProt Q00325)
Procedure, shortened: as §1

[38] = target: SNAP23 (lysine site: K64) (UniProt O00161)
Procedure, shortened: as §1

[39] = target: TMED10 (lysine site: K145) (UniProt P49755)
Procedure, shortened: as §1

TPBG (lysine site: K328) = TPBG (lysine site: K328) (UniProt Q13641)
Sequence of TPBG (lysine site: K328) (Q13641 whole entry): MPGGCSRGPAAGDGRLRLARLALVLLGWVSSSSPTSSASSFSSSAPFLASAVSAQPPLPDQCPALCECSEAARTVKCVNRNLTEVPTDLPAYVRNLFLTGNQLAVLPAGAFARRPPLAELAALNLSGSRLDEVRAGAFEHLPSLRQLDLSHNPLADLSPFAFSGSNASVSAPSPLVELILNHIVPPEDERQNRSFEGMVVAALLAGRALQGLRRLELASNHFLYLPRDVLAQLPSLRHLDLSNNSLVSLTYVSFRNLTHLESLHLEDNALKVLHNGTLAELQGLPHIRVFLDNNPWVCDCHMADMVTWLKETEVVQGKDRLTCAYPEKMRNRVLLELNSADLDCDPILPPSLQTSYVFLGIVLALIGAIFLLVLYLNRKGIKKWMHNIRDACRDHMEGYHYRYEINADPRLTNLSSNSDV
Procedure, shortened: as §1

TPBG (lysine site: K76) = TPBG (lysine site: K76) (UniProt Q13641)
Sequence of TPBG (lysine site: K76) (Q13641 whole entry): as above
Procedure, shortened: as §1

[40] = target: TSPAN14 (lysine site: K132) (UniProt Q8NG11)
Procedure, shortened: as §1

[41] = target: UniProt P08729 (lysine site: K273)
Procedure, shortened: as §1

[42] = target: UniProt P08729 (lysine site: K296)
Procedure, shortened: as §1

[43] = target: UniProt P08729 (lysine site: K326)
Procedure, shortened: as §1

[44] = target: UniProt P08729 (lysine site: K331)
Procedure, shortened: as §1

[45] = target: UniProt P08729 (lysine site: K353)
Procedure, shortened: as §1

[46] = target: UniProt P08913 (lysine site: K190)
Procedure, shortened: as §1

[47] = target: UniProt P50895 (lysine site: K482)
Procedure, shortened: as §1

[48] = target: UniProt P50895 (lysine site: K531)
Procedure, shortened: as §1

[49] = target: UniProt Q6ZS17 (lysine site: K71)
Sequence of UniProt Q6ZS17 (lysine site: K71) (Q6ZS17 whole entry): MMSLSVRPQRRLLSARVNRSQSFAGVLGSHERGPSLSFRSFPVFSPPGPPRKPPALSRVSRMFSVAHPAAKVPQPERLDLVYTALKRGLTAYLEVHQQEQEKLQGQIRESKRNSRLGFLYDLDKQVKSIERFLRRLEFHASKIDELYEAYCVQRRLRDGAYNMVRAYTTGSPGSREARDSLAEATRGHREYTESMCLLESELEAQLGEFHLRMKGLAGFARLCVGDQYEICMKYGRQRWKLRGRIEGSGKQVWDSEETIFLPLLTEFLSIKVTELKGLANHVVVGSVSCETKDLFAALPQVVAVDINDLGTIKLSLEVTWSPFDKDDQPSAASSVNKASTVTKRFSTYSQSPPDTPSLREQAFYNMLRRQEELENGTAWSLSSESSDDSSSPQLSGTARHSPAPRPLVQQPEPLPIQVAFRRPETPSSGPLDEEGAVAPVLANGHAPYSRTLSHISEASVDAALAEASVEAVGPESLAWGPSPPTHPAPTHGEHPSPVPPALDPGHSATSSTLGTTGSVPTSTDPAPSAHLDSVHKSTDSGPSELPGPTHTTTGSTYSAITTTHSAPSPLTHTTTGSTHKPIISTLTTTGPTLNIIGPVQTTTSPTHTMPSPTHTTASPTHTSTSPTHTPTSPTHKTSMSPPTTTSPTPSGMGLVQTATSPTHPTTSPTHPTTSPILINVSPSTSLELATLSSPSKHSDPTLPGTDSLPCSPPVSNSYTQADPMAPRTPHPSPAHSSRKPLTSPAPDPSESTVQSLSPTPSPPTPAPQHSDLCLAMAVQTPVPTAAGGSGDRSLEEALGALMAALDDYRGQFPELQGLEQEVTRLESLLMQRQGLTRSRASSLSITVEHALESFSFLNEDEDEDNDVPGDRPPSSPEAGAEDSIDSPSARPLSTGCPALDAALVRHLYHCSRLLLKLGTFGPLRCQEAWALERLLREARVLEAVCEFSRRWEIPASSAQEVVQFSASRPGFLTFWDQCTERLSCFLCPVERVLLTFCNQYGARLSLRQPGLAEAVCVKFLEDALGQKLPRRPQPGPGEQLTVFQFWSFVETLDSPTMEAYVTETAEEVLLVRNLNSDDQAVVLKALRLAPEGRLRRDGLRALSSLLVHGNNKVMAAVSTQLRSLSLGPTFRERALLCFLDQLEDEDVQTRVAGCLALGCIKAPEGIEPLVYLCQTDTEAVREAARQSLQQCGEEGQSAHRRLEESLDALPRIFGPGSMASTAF
Procedure, shortened: as §1

WLS (lysine site: K161) = WLS (lysine site: K161) (UniProt Q5T9L3)
Procedure, shortened: as §1

WLS (lysine site: K168) = WLS (lysine site: K168) (UniProt Q5T9L3)
Procedure, shortened: as §1

YWHAB (lysine site: K70) = YWHAB (lysine site: K70) (UniProt P31946)
Procedure, shortened: as §1

YWHAZ (lysine site: K85) = YWHAZ (lysine site: K85) (UniProt P63104)
Procedure, shortened: as §1

Measured: lysine labeling ratio R10:1

Sequence of ACLY (lysine site: K1080) (P53396 whole entry): as the sequence (P53396 whole entry) above

C#CCNC(=O)CCSSCCC(=O)NCCc1ccc(C=O)c(C=O)c1
inactive: [1] 6.28 | ACLY (lysine site: K272) 2.72 | ACLY (lysine site: K836) 3 | ACLY (lysine site: K968) 4.07 | ACLY (lysine site: K978) 2.77 | [2] 2.98 | BSG (lysine site: K264) 2.59 | CALR (lysine site: K360) 5.32 | CALR (lysine site: K64) 2.12 | CDC37 (lysine site: K60) 2.43 | CSTB (lysine site: K91) 4.21 | GART (lysine site: K251) 5.53 | [9] 6.19 | [10] 2.84 | [11] 3.88 | [12] 6.93 | [13] 3.03 | [14] 3.29 | [15] 4.46 | MDH2 (lysine site: K185) 3.9 | [17] 2.58 | [19] 9.63 | [21] 2.7 | [23] 2.06 | [26] 3.07 | [28] 4.25 | [29] 7.37 | [30] 3.52 | [31] 2.01 | [32] 4.06 | [35] 3.68 | [36] 4.79 | [37] 4.2 | [39] 4.28 | TPBG (lysine site: K76) 2.54 | [41] 3.39 | [42] 3.6 | [43] 5.31 | [44] 5.69 | [45] 9.28 | [46] 2.31 | [48] 2.47 | [49] 5.33 | WLS (lysine site: K161) 9.23 | WLS (lysine site: K168) 5.48 | YWHAB (lysine site: K70) 3.41 | YWHAZ (lysine site: K85) 3.38
active: ACLY (lysine site: K780) 1.27 | [3] 1.51 | [4] 0.81 | [5] 1.18 | CALR (lysine site: K159) 1.52 | CAV1 (lysine site: K47) 1.22 | [6] 1.59 | [7] 0.745 | [8] 1.99 | [16] 1.72 | [18] 0.864 | PHB (lysine site: K240) 1.3 | [20] 0.785 | [22] 0.841 | [24] 0.957 | [25] 0.563 | [27] 1.58 | [33] 0.82 | [34] 1.8 | [38] 1.47 | TPBG (lysine site: K328) 1.99 | [40] 0.603 | [47] 1.94
